Measured values taken from the supplement of paper PMC8291772.
± gives the standard error. Over roughly 1,300 sequences, “fluorescence a.u.” has its median near 38; the highest 2% begin near 280. For the sample, the highest values were picked, then their nearest neighbours and some sequences at random.

Biological target: terminal deoxynucleotidyl transferase (calf thymus) (UniProt P06526)
Assay: TdT poly-dT extension signal (Cy3 hybridisation fluorescence, uncapped minus capped) (fluorescence a.u.); higher = more efficient initiation of TdT extension
Settings: initiator chemistry: L-DNA (mirror-image), free 5'-OH (3'-tethered via HEG linker)
Experimental: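 All mono- to pentamer D-DNA or L-DNA initiators were made by forward (3'->5') photolithographic in situ synthesis on glass on a hexaethylene glycol linker, leaving a free 5'-OH. Each was made in uncapped and DMTr-dT-capped versions, about 11 replicates each. Arrays were extended with calf thymus TdT (0.2 U/uL), 100 uM dTTP and 0.25 mM CoCl2 for 120 min at 37 C, hybridised with an rA18-Cy3 probe and scanned at 532 nm. The value is the mean uncapped minus the mean capped signal. IDs read 5'->3'. L-DNA is mirror-image; D-DNA 5'-OH initiators were below LOD (no extension).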

Sequence of terminal deoxynucleotidyl transferase (calf thymus) (P06526 whole entry): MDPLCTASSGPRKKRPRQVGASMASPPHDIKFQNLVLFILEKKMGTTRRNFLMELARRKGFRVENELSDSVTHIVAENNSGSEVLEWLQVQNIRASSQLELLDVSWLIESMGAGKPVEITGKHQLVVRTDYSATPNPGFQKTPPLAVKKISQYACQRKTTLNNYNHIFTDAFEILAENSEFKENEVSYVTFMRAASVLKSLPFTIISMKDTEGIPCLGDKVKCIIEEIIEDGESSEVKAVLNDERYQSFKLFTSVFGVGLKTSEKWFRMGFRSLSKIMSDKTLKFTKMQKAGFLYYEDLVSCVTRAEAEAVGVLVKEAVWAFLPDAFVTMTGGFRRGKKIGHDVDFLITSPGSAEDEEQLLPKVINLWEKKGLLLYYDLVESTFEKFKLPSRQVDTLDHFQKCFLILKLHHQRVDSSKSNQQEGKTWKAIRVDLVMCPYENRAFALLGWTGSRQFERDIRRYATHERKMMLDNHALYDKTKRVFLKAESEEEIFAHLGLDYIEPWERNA

Sequence	TdT poly-dT extension signal
TTATA	384 ± 22
TTAAT	491 ± 32
CACCG	74.4 ± 8.1
GGAAG	82.2 ± 8.3
CTCCT	111 ± 9.1
CCGGA	78.7 ± 10
GACGG	117 ± 18
ACGCG	70.6 ± 6.6
GTCAC	153 ± 10
TTTGG	350 ± 26
CTGGG	141 ± 8.5
GTTGG	144 ± 11
GGGTG	69.1 ± 4.3
ATGCC	109 ± 15
TTACC	393 ± 30
TCATT	134 ± 15
GTAA	143 ± 13
CTTT	127 ± 17
GCCTG	90.6 ± 8.8
ATAAA	276 ± 19
TTCCG	388 ± 25
CTTTA	106 ± 9.8
TTTAG	345 ± 24
GTCCA	122 ± 10
TTCC	293 ± 17
CGAGC	65 ± 6.4

Sequence	TdT poly-dT extension signal
ATCGT	189 ± 13
TTTCG	286 ± 22
TATAT	197 ± 14
GTGAG	160 ± 13
TTACG	380 ± 28
ACGTC	47.1 ± 4.9
TTCAA	388 ± 29
GACTG	85.6 ± 6.6
TTGG	274 ± 21
TTTTG	293 ± 38
ATATT	201 ± 13
ATCAT	172 ± 14
GTACC	143 ± 13
GTACG	158 ± 12
TGCAC	141 ± 11
TTCAT	372 ± 18
GGATC	67.1 ± 5.8
CTTAC	153 ± 14
TGTCA	114 ± 7.2
CTGGT	116 ± 6.9
TATC	171 ± 12
GTTAA	194 ± 15
TTAA	347 ± 25
CCACT	90 ± 7.8
CTAAT	206 ± 15
TAGCC	105 ± 7.2

Sequence	TdT poly-dT extension signal
TACA	178 ± 8
CTCGA	135 ± 12
TTCGG	347 ± 20
AACGG	77.3 ± 5.7
CTCTT	122 ± 10
TTTGA	320 ± 26
GTCCG	147 ± 12
GAACC	55.9 ± 8.8
TCCCC	175 ± 17
TTCCC	358 ± 31
TTAT	340 ± 30
CTTTG	141 ± 13
TGAGC	147 ± 8.6
ATATG	192 ± 15
CGGTC	31.7 ± 5.1
ATATC	192 ± 14
ACAAC	92.6 ± 6.6
GTACT	137 ± 10
AAAAG	101 ± 8.9
TAAG	161 ± 15
TCCCG	199 ± 19
TTTG	264 ± 15
GAGTG	61 ± 6.3
CTAGG	182 ± 8.8
CGTTT	51.4 ± 5
ATCCA	153 ± 10

Sequence	TdT poly-dT extension signal
GGGCG	83.8 ± 6.6
TTGAG	317 ± 33
TCTCA	199 ± 18
ATACG	188 ± 13
TTTAT	331 ± 24
CCAC	93 ± 7.6
TTTT	223 ± 25
GTCGG	178 ± 14
TTTTC	242 ± 27
TTCTT	311 ± 24
TTAC	275 ± 24
CTCAA	147 ± 10
TTTGT	311 ± 21
TTACT	396 ± 14
CTCCG	127 ± 11
GTAAC	191 ± 15
CTAA	170 ± 12
CTAGA	170 ± 11
GCCGC	93.5 ± 6.3
GCTGA	75.3 ± 5.4
ACTGG	71.1 ± 8.8
GTCGC	137 ± 12
TTCT	243 ± 31
ATCCC	147 ± 16
TTCGT	330 ± 27
TTTTA	302 ± 24

Sequence	TdT poly-dT extension signal
ATATA	192 ± 12
TAAAT	192 ± 18
GTTTA	123 ± 9.7
GTGAT	121 ± 12
GATGC	82.1 ± 9.4
CTACC	127 ± 19
CTTCG	133 ± 16
CCTGG	79.5 ± 7.8
TCTCT	347 ± 200
TTCG	284 ± 31
ACGAA	76.9 ± 4.9
ACCCA	77.1 ± 11
GTCA	95.9 ± 6.2
TTCCA	299 ± 18
AGCGC	57.8 ± 6.1
TCTCC	117 ± 8.4
ACCG	78.2 ± 8
CTACT	152 ± 15
GGTTA	50.7 ± 4.8
CTATG	161 ± 12
ATGAT	150 ± 9.9
CTCGG	158 ± 9.7
ACCA	87.8 ± 9.2
TGCGC	154 ± 12
GTTGT	139 ± 8.7
ATCTG	143 ± 16
